Laboratory results from PubChem BioAssay (NCATS).
Several values for one entry are separate records, joined by “and”; a condition that tells them apart may be missing. Equal values may be shown once. Inconclusive results are not listed. Activity calls are given as the source filed them. Unless noted, calls come from the whole dose curve; as a rule, active = well fitted curve in the direction sought with a large enough effect; inconclusive = small, poorly fitted or top-dose-only effect, or another doubt; inactive = no such curve, though single readings can be large; an effect the other way counts as inactive or inconclusive.

Columns and labels:
[1] = Cell Viability - MRC5 (AID 434; calls by dose curve;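 note: potency is the fitted concentration of half-maximal effect; cells exposed to compound for 40 hours at 37 °C; potency reflects cytotoxicity seen as loss of intracellular ATP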); conditions: MRC5 lung fibroblast viability, qHTS
Summary of the method: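 AC50 values come from Hill-equation fits of intracellular ATP loss, measured by CellTiter-Glo luminescence. Normal lung fibroblasts (MRC5) had 40 hr compound treatment at 37 C, normalized between DMSO and 100 uM tamoxifen.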

[2] = Cell Viability - HUV-EC-C (AID 542); conditions: HUV-EC-C endothelial cell viability, qHTS; series mostly up to 92.2 µM;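 note: cells exposed to compound for 40 hours; % is set by controls: 0 for no effect and ±100 for the full control effect; nearly all actives have a fitted effect of over 35% in size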
Summary of the method: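 Cells were seeded at 1000 per well and incubated 5 hr at 37 °C before compound addition. After 40 hr at 37 °C, CellTiter-Glo reagent was added for 20 min and luminescence read. AC50 values came from Hill-equation modelling.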

[3] = Cellular Toxicity (caspase-3) HepG2 (AID 654); conditions: HepG2 caspase-3 activation, luminescence; series mostly up to 92.2 µM;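 note: cells exposed to compound for 16 hours before reading; 0% = DMSO alone and 100% = caspase signal from 100 µM tamoxifen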
Summary of the method: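 Caspase 3/7 activation in HepG2 is measured as rising luminescence after a 16 hr treatment at 37 °C. Values are scaled between DMSO basal and 100 uM tamoxifen, and AC50 is fitted with the Hill equation.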

[4] = Cellular Toxicity (caspase-3) HUV-EC-C (AID 656); conditions: HUV-EC-C cells, caspase-3 activation (apoptosis); series mostly up to 92.2 µM
Summary of the method: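 HUV-EC-C endothelial cells, 1000/well, were pre-incubated 5 hr at 37°C, then exposed to compounds for 16 hr at 37°C. Caspase-Glo 3/7 luminescence was read after 20 min at room temperature. AC50 came from Hill fits, normalized to DMSO and 100 uM tamoxifen.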

[5] = Cellular Toxicity (caspase-3) SHSY5Y (AID 657); conditions: SH-SY5Y caspase-3 activation; series mostly up to 91.7 µM
Summary of the method: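 SH-SY5Y human neuroblastoma cells (1500/well) were treated with compounds for 16 h at 37 °C, then Caspase-Glo 3/7 luminescence was read after 1 h at room temperature. Data normalized to DMSO and 10 uM staurosporine; AC50 from Hill fits.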

[6] = Cellular Toxicity (caspase-3) MRC-5 (AID 659); conditions: MRC-5 cells, luminescence, normalized: DMSO 0%, 10 µM staurosporine 100%; series mostly up to 91.7 µM
Summary of the method: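 Luminescent Caspase-Glo 3/7 read-out (1 h, room temperature) after a 16 h, 37 °C compound exposure of MRC-5 lung fibroblasts at 1500 cells/well. Concentration-response AC50 from Hill equation; 0% DMSO, 100% 10 uM staurosporine.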

[7] = Cellular Toxicity (caspase-3) Mesangial (AID 660); conditions: mesangial cells, normalized: DMSO 0%, 100 µM tamoxifen 100%; series mostly up to 91.7 µM;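 note: combined caspase 3 and 7 activity read by Caspase-Glo luminescence; cells exposed to compound for 16 h before the caspase read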
Summary of the method: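 Seed cells derived from normal human renal glomeruli, incubate 5 h, add compounds across concentrations and incubate 16 h at 37 °C. Caspase 3/7 activation is then quantified by luciferase light, with AC50 derived by Hill modeling.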

[8] = Cellular Toxicity (caspase-3) SK-N-SH (AID 661); conditions: SK-N-SH caspase-3 activation, qHTS, DMSO as zero, staurosporine as full; series mostly up to 91.7 µM
Summary of the method: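 Cells were seeded and incubated 5 hr at 37 °C, dosed with compound over a concentration range for 16 hr, then given Caspase-Glo 3/7 reagent for 1 hr at room temperature before luminescence reading.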

[9] = Cellular Toxicity (caspase-3) H-4-II-E (AID 663); conditions: H-4-II-E rat hepatoma; Potency: caspase-3 activation; series mostly up to 92.2 µM
Summary of the method: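 Caspase 3/7 activation measured by luminescent aminoluciferin substrate cleavage after 16 hr compound treatment of H-4-II-E cells in complete medium. Increase normalized between DMSO (basal) and 100 uM tamoxifen (100%); Hill-equation AC50 from concentration-response.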

[10] = Cellular Toxicity (caspase-3) N2a (AID 665); conditions: N2a cells, luminescence, normalized: DMSO 0%, 10 µM staurosporine 100%; series mostly up to 92.2 µM;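 note: compound exposure lasted 16 h at 37 °C before readout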
Summary of the method: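 Caspase-3/7 activation, measured as increased luminescence from aminoluciferin release, is quantified in mouse N2a cells exposed to compounds for 16 h. Values are normalized to DMSO and 10 uM staurosporine, with AC50 derived by Hill modelling.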

[11] = Cellular Toxicity (caspase-3) NIH 3T3 (AID 666); conditions: NIH 3T3 caspase-3 activation, apoptosis/toxicity, 0% DMSO, 100% is 100 µM tamoxifen; series mostly up to 92.2 µM;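 note: 0% = DMSO basal and 100% = 100 µM tamoxifen stimulation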
Summary of the method: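 Cells were plated at 1000 per well and incubated 5 hr at 37°C, then compound was added for 16 hr. Caspase-Glo 3/7 reagent followed for 20 min at room temperature before luminescence was read.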

[12] = Cellular Toxicity (caspase-3) Renal Proximal Tubule (AID 667); conditions: renal proximal tubule cells, primary cells freshly taken from rat; Potency: caspase-3 activation; series mostly up to 91.7 µM;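 note: cells exposed to compound for 16 hours at 37 °C before detection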
Summary of the method: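 Primary rat proximal tubule cells, 1000/well, 5 h plating at 37 °C, then compound 16 h at 37 °C. Caspase-Glo 3/7 reagent, 1 h RT, luminescence. Normalized to DMSO (basal) and 10 uM staurosporine (100%); Hill-fit AC50.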

[13] = MultiTox-Fluor Cytotoxicity Assay - LYMP1-001 - Dead Cells (AID 946); conditions: LYMP1-001 lymphoblastoid cells, dead-cell protease fluorescence; series mostly up to 92.2 µM;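 note: 0% = DMSO and 100% = tetraoctylammonium bromide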
Summary of the method: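 In this qHTS, 15 uM tetraoctylammonium bromide defined 100% and DMSO defined basal activity. Lymphoblastoid cells (LYMP1-001, 2500 per well) received compound for 16 hr at 37 C before a fluorogenic dead-cell substrate readout at 485/520 nm.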

[14] = MultiTox-Fluor Cytotoxicity Assay - LYMP1-003 - Dead Cells (AID 961); conditions: LYMP1-003 lymphoblastoid cells, dead-cell protease fluorescence; series mostly up to 92.2 µM;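 note: 0% = DMSO and 100% = tetraoctylammonium bromide; nearly all actives have a fitted effect of over 70% in size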
Summary of the method: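 Acute toxicity is scored as increased dead-cell protease activity in human lymphoblastoid LYMP1-003 cells after 16 h compound exposure in complete culture medium. Activity is normalized to DMSO basal and 15 uM tetraoctylammonium bromide as full response.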

[15] = MultiTox-Fluor Cytotoxicity Assay - LYMP1-003 - Live Cells (AID 962); conditions: LYMP1-003 lymphoblastoid cells, MultiTox-Fluor live-cell protease fluorescence; series mostly up to 92.2 µM;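 note: 0% = DMSO only and full loss = 92 µM tetraoctylammonium bromide; cytotoxic hits lower the live-cell protease signal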
Summary of the method: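 Acute cytotoxicity is scored as a drop in live-cell protease activity in human lymphoblastoid LYMP1-003 cells after 16 hr compound exposure at 37 C. AC50 values come from Hill-equation modelling of concentration-response data.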

[16] = Cell Viability - LYMP1-003 - Assay at 24 hr (AID 963); conditions: LYMP1-003 lymphoblastoid cell viability; series mostly up to 92.2 µM;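 note: plate controls were DMSO only for no effect and tetraoctylammonium bromide positive control for full effect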
Summary of the method: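 Cytotoxicity is scored as a concentration-dependent fall in ATP-linked luciferase signal in human lymphoblastoid LYMP1-003 cells treated 24 hr at 37 C in complete culture medium.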

[17] = qHTS Assay for Identification of Small Molecule Inducers of Hypoxia Response (AID 2120; active = well fitted curve in the direction sought with a large enough effect in the signal ratio, with a control signal flat, not every such curve was filed as active; the % refers to the signal ratio; note: 0% is about no effect); conditions: hypoxia response reporter cells, beta-lactamase ratio readout; series mostly up to 104 µM
Summary of the method: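 Cell-based qHTS for reporter induction: hypoxia response element controlled beta-lactamase in ME-180 cells. Compounds incubated 17 h at 37 degrees C; activity from blue/green (460/530 nm) ratio, inducers ranked by AC50.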

[18] = molecular target: Peroxisome proliferator-activated receptor alpha (Homo sapiens) (UniProt Q07869); experiment: qHTS assay for small molecule agonists of the peroxisome proliferator-activated receptor alpha (PPARalpha) signaling pathway (AID 651778); conditions: PathHunter PPARalpha complementation, chemiluminescence, 6 h; max response: stronger effect = higher value; note: % of control where 0% means no effect
Summary of the method: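 Chemiluminescence from complemented enzyme reported PPARalpha activation in cells after 6 hr of compound treatment at 37 C. The detection reagent was incubated for 60 min at room temperature, and compounds were scored as agonists.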

[19] = qHTS assay for small molecule agonists of the antioxidant response element (ARE) signaling pathway measured by Nrf2-dependant transcriptional activity - cell viability counter screen (AID 720653; active = well fitted curve in the direction sought with a large enough effect in the repeat runs; an effect the other way counts as inactive or inconclusive; note: % is set by controls: 0 for no effect and ±100 for the full control effect); conditions: ARE-bla HepG2 viability, CellTiter-Glo ATP luminescence, 16 h; max response: stronger effect = lower value
Summary of the method: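 Cytotoxicity counter screen: intracellular ATP quantified by CellTiter-Glo luminescence in the same ARE-bla HepG2 plates, after 16 h compound exposure and a 2 h beta-lactamase substrate step.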

[20] = qHTS assay for cell viability of the p53RE-bla HCT-116 cell line (AID 743292); conditions: p53RE-bla HCT-116 viability, ATP luminescence, 16 h; series mostly up to 95 µM; note: % is set by controls: 0 for no effect and ±100 for the full control effect; nearly all actives have a fitted effect of over 55% in size
Summary of the method: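 CellSensor p53RE-bla HCT-116 cells (4,000/well) pre-incubated 5 h at 37 C, then exposed to compounds in DMSO for 16 h at 37 C. Viability read as ATP content by CellTiter-Glo luminescence after 30 min at room temperature.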

Chain of Peroxisome proliferator-activated receptor alpha (Homo sapiens) (Q07869 whole entry, looked up): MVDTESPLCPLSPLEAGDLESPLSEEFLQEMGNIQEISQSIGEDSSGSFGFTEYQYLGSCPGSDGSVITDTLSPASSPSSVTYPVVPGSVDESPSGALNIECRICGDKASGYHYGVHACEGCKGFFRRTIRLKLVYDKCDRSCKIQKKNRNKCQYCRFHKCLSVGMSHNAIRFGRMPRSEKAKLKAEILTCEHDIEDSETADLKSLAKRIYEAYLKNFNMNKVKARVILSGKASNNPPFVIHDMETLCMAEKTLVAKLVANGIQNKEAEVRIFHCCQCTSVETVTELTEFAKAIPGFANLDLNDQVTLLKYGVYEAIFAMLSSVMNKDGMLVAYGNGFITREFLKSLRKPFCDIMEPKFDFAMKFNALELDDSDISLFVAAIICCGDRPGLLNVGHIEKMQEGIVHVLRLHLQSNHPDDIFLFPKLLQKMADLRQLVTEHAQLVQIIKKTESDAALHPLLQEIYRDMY

C/C(Cl)=C/CCl
inactive: Potency [1] > 92 µM | Potency [2] | Potency [3] | Potency [4] | Potency [5] | outcome [6] | outcome [7] | outcome [8] | Potency [9] | outcome [10] | outcome [11] | Potency [12] | Potency [13] | Potency [14] | Potency [15] | Potency [16] | Potency [17] | max response [18] -4.68% | max response [19] 5.48% | Potency [20]

C1CCCNCC1
inactive: Potency [1] > 92 µM | Potency [2] | Potency [3] | Potency [4] | Potency [5] | outcome [6] | outcome [7] | outcome [8] | Potency [9] | outcome [10] | outcome [11] | Potency [12] | Potency [13] | Potency [14] | Potency [15] | Potency [16] | Potency [17] | max response [18] 0.101% | max response [19] -5.98% | Potency [20]

CC(=O)OC1CC(C)OC(C)O1 (stereo not given)
inactive: Potency [1] > 92 µM | Potency [2] | Potency [3] | Potency [4] | Potency [5] | outcome [6] | outcome [7] | outcome [8] | Potency [9] | outcome [10] | outcome [11] | Potency [12] | Potency [13] | Potency [14] | Potency [15] | Potency [16] | Potency [17] | max response [18] -4.25% and 0.0018% | max response [19] 6.75% and -0.741% | Potency [20]

OCC(CBr)(CBr)CBr
inactive: Potency [1] > 92 µM | Potency [2] | Potency [3] | Potency [4] | Potency [5] | outcome [6] | outcome [7] | outcome [8] | Potency [9] | outcome [10] | outcome [11] | Potency [12] | Potency [13] | Potency [14] | Potency [15] | Potency [16] | Potency [17] | max response [18] 1.63% | max response [19] -12.4% | Potency [20]

Oc1c(Cl)cc(Cl)c(Cl)c1Cl
inactive: Potency [1] > 92 µM | Potency [2] | Potency [3] | Potency [4] | Potency [5] | outcome [6] | outcome [7] | outcome [8] | Potency [9] | outcome [10] | outcome [11] | Potency [12] | Potency [13] | Potency [14] | Potency [15] | Potency [16] | Potency [17] | max response [18] 4.27% | max response [19] -1.59% and 6.5% | Potency [20]

COc1ccc(C(=O)Nc2ccccc2)cc1[N+](=O)[O-]
inactive: Potency [1] > 92 µM | Potency [2] | Potency [3] | Potency [4] | Potency [5] | outcome [6] | outcome [7] | outcome [8] | Potency [9] | outcome [10] | outcome [11] | Potency [12] | Potency [13] | Potency [14] | Potency [15] | Potency [16] | Potency [17] | max response [18] -0.106% | max response [19] 0.739% | Potency [20]

CC(C)COC(=O)COc1cc(Cl)c(Cl)cc1Cl
inactive: Potency [1] > 92 µM | Potency [2] | Potency [3] | Potency [4] | Potency [5] | outcome [6] | outcome [7] | outcome [8] | Potency [9] | outcome [10] | outcome [11] | Potency [12] | Potency [13] | Potency [14] | Potency [15] | Potency [16] | Potency [17] | max response [18] 9.61% | max response [19] 7.92% | Potency [20]
